From PubChem BioAssay AID1159580 (chemical genetic matrix, 2015)
Hit rate of the full screen: of about 5,500 compounds, about 2,000 (36%) were called active. Not shown: some 18% with an inconclusive outcome. Cut-off read from the data, not from the text of the source: active = normalized growth mostly below about 0.91 (no sharp cut-off); inconclusive = no clear call, values can overlap the other calls; inactive = mostly above about 0.92. This is one part of the list.

Assay: chemical genetic growth profiling, strain panel (AID 1159580);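 note: tested at 20 µM; growth read once vehicle control cultures reached saturation at 30 °C; 1 = growth at the plate median or of vehicle wells; lower values mean less growth of the strain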
Conditions: growth OD

Measured: normalized growth

CCN(CC)CCNc1ccc(CO)c2sc3ccccc3c(=O)c12
inactive: S. cerevisiae deletion strains, locus YJR075W, strain HOC1, active compounds read low 0.979 | S. cerevisiae deletion strains, locus YKL009W, strain mrt4, active compounds read low 0.993 | S. cerevisiae deletion strains, locus YKL068W, active compounds read low 1 | S. cerevisiae deletion strains, locus YKL085W, strain MDH1 (second series), active compounds read low 0.996 | S. cerevisiae deletion strains, locus YKL085W, strain MDH1, active compounds read low 0.996 | S. cerevisiae deletion strains, locus YKL160W, strain elf1, active compounds read low 1.01 | S. cerevisiae deletion strains, locus YKL190W, strain CNB1, active compounds read low 1 | S. cerevisiae deletion strains, locus YKR001C, strain vps1, active compounds read low 1 | S. cerevisiae deletion strains, locus YKR026C, strain gcn3, active compounds read low 1.02 | S. cerevisiae deletion strains, locus YKR091W, strain srl3, active compounds read low 1.01 | S. cerevisiae deletion strains, locus YLL001W, strain dnm1, active compounds read low 1.01 | S. cerevisiae deletion strains, locus YLL026W, active compounds read low 1.01 | S. cerevisiae deletion strains, locus YLL041C, strain sdh2, active compounds read low 0.991 | S. cerevisiae deletion strains, locus YLR027C, strain aat2, active compounds read low 1.01 | S. cerevisiae deletion strains, locus YLR039C, strain RIC1, active compounds read low 1.01 | S. cerevisiae deletion strains, locus YLR058C, strain SHM2, active compounds read low 0.998 | S. cerevisiae deletion strains, locus YLR102C, strain apc9, active compounds read low 1.02 | S. cerevisiae deletion strains, locus YLR113W, strain HOG1, active compounds read low 1.05 | S. cerevisiae deletion strains, locus YLR221C, strain rsa3, active compounds read low 1.01 | S. cerevisiae deletion strains, locus YLR258W, strain gsy2, active compounds read low 1.01 | S. cerevisiae deletion strains, locus YLR262C, strain YPT6 (second series), active compounds read low 1 | S. cerevisiae deletion strains, locus YLR262C, strain YPT6, active compounds read low 1.01 | S. cerevisiae deletion strains, locus YLR268W, strain sec22, active compounds read low 0.947 | S. cerevisiae deletion strains, locus YLR320W, strain mms22, active compounds read low 1.01 | S. cerevisiae deletion strains, locus YLR330W, strain CHS5, active compounds read low 1.01 | S. cerevisiae deletion strains, locus YLR342W, strain FKS1 (second series), active compounds read low 0.938 | S. cerevisiae deletion strains, locus YLR342W, strain FKS1, active compounds read low 1 | S. cerevisiae deletion strains, locus YLR357W, strain rsc2, active compounds read low 1.04 | S. cerevisiae deletion strains, locus YLR370C, strain arc18, active compounds read low 1.01 | S. cerevisiae deletion strains, locus YLR371W, strain rom2, active compounds read low 1.01 | S. cerevisiae deletion strains, locus YLR384C, strain iki3, active compounds read low 1.01 | S. cerevisiae deletion strains, locus YLR418C, strain cdc73, active compounds read low 0.919 | S. cerevisiae deletion strains, locus YML016C, strain PPZ1, active compounds read low 0.996 | S. cerevisiae deletion strains, locus YML032C, strain rad52, active compounds read low 0.948 | S. cerevisiae deletion strains, locus YML120C, strain ndi1, active compounds read low 1.02 | S. cerevisiae deletion strains, locus YML124C, strain tub3, active compounds read low 1.01 | S. cerevisiae deletion strains, locus YMR058W, strain fet3, active compounds read low 0.998 | S. cerevisiae deletion strains, locus YMR078C, strain ctf18, active compounds read low 1.01 | S. cerevisiae deletion strains, locus YMR125W, strain sto1, active compounds read low 1 | S. cerevisiae deletion strains, locus YMR129W, active compounds read low 1 | S. cerevisiae deletion strains, locus YMR205C, strain PFK2, active compounds read low 0.997 | S. cerevisiae deletion strains, locus YMR223W, strain ubp8, active compounds read low 0.994 | S. cerevisiae deletion strains, locus YMR231W, strain pep5, active compounds read low 1.01 | S. cerevisiae deletion strains, locus YMR263W, strain SAP30, active compounds read low 0.985 | S. cerevisiae deletion strains, locus YMR307W, strain GAS1, active compounds read low 1.01 | S. cerevisiae deletion strains, locus YNL067W, strain RPL9B, active compounds read low 0.973 | S. cerevisiae deletion strains, locus YNL071W, strain lat1, active compounds read low 1.01 | S. cerevisiae deletion strains, locus YNL128W, strain TEP1, active compounds read low 0.992 | S. cerevisiae deletion strains, locus YNL153C, strain GIM3, active compounds read low 0.962 | S. cerevisiae deletion strains, locus YNL183C, strain NPR1, active compounds read low 0.952 | S. cerevisiae deletion strains, locus YNL209W, strain ssb2, active compounds read low 1.02 | S. cerevisiae deletion strains, locus YNL233W, strain BNI4, active compounds read low 0.955 | S. cerevisiae deletion strains, locus YNL248C, strain rpa49, active compounds read low 1 | S. cerevisiae deletion strains, locus YNL250W, strain rad50, active compounds read low 1 | S. cerevisiae deletion strains, locus YNL271C, strain bni1, active compounds read low 1.01 | S. cerevisiae deletion strains, locus YNL298W, strain CLA4, active compounds read low 1.01 | S. cerevisiae deletion strains, locus YNL307C, strain MCK1, active compounds read low 0.962 | S. cerevisiae deletion strains, locus YNL322C, strain KRE1 (second series), active compounds read low 1.01 | S. cerevisiae deletion strains, locus YNL322C, strain KRE1, active compounds read low 1.01 | S. cerevisiae deletion strains, locus YNR049C, strain mso1, active compounds read low 1.01 | S. cerevisiae deletion strains, locus YNR052C, strain pop2, active compounds read low 1.01 | S. cerevisiae deletion strains, locus YOL006C, strain TOP1, active compounds read low 0.883 | S. cerevisiae deletion strains, locus YOL012C, strain htz1 0.879 | S. cerevisiae deletion strains, locus YOL147C, strain pex11, active compounds read low 1.02 | S. cerevisiae deletion strains, locus YOR001W, strain rrp6, active compounds read low 1 | S. cerevisiae deletion strains, locus YOR061W, strain CKA2, active compounds read low 1 | S. cerevisiae deletion strains, locus YOR069W, strain VPS5, active compounds read low 0.993 | S. cerevisiae deletion strains, locus YOR070C, strain gyp1, active compounds read low 1 | S. cerevisiae deletion strains, locus YOR080W, strain dia2, active compounds read low 1.01 | S. cerevisiae deletion strains, locus YOR083W, strain WHI5, active compounds read low 1 | S. cerevisiae deletion strains, locus YOR106W, strain vam3, active compounds read low 1.02 | S. cerevisiae deletion strains, locus YOR136W, strain idh2, active compounds read low 1.01 | S. cerevisiae deletion strains, locus YOR144C, strain elg1, active compounds read low 1 | S. cerevisiae deletion strains, locus YOR184W, strain ser1, active compounds read low 0.995 | S. cerevisiae deletion strains, locus YOR231W, strain MKK1, active compounds read low 1.04 | S. cerevisiae deletion strains, locus YOR265W, strain rbl2, active compounds read low 1 | S. cerevisiae deletion strains, locus YOR270C, strain vph1, active compounds read low 0.976 | S. cerevisiae deletion strains, locus YOR290C, strain snf2, active compounds read low 1.01 | S. cerevisiae deletion strains, locus YOR316C, strain cot1, active compounds read low 1.01 | S. cerevisiae deletion strains, locus YPL051W, strain arl3, active compounds read low 0.997 | S. cerevisiae deletion strains, locus YPL055C, strain LGE1, active compounds read low 0.954 | S. cerevisiae deletion strains, locus YPL078C, strain atp4, active compounds read low 1.01 | S. cerevisiae deletion strains, locus YPL106C, strain sse1, active compounds read low 1.02 | S. cerevisiae deletion strains, locus YPL240C, strain hsp82, active compounds read low 1.01 | S. cerevisiae deletion strains, locus YPL241C, strain CIN2, active compounds read low 1.02 | S. cerevisiae deletion strains, locus YPL256C, strain CLN2, active compounds read low 1.01 | S. cerevisiae deletion strains, locus YPR119W, strain clb2, active compounds read low 1.02 | S. cerevisiae deletion strains, locus YPR141C, strain kar3, active compounds read low 1.02 | S. cerevisiae deletion strains, locus YPR163C, strain tif3, active compounds read low 0.996 | S. cerevisiae deletion strains, locus YPR167C, strain met16, active compounds read low 1.01 | S. cerevisiae deletion strains, strain wtn01, active compounds read low 0.988 | S. cerevisiae strains, strain wild type, active compounds read low 1.01
